Records with an inconclusive call do not appear. Entries that show only a call come without a potency. The source made the active and inactive calls. Calls follow the shape of the full dose curve.

Chain of Peroxisome proliferator-activated receptor gamma (Homo sapiens) (P37231 whole entry, looked up): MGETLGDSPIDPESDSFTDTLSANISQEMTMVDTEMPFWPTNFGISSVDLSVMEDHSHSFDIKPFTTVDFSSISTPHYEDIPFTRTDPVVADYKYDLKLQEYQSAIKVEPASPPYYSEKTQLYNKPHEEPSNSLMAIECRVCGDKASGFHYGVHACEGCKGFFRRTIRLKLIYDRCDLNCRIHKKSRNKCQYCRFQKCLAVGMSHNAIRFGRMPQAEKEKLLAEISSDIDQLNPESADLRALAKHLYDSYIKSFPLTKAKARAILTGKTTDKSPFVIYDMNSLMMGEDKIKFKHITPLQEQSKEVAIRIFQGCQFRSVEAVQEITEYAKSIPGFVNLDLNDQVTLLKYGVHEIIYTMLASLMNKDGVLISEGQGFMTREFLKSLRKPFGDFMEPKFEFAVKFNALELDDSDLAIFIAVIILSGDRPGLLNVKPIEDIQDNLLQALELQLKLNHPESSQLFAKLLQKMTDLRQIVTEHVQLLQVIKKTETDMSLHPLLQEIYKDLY

The assay concerns the target Peroxisome proliferator-activated receptor gamma (Homo sapiens) (UniProt P37231). Kind of assay: qHTS assay to identify small molecule antagonists of the peroxisome proliferator-activated receptor gamma (PPARg) signaling pathway (AID 743191). Also: nearly all actives have a fitted effect of over 30% in size. Conditions: HEK293H PPARg-UAS-bla, beta-lactamase ratio, antagonist, 17 h; series mostly up to 62.6 µM. Summed up:
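GeneBLAzer PPARg UAS-bla HEK293H cells, 5 h post-plating, exposed to compounds 17 h at 37C. LiveBLAzer B/G FRET substrate added for 1 h at room temperature; beta-lactamase reporter read by fluorescence intensity.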
In general terms: In qHTS, concentration-response curves come from the screen itself.
Consider `O=S1(=O)CCCO1`, for which the Potency entry is “inactive”.
The same measure for `CCOC(=O)C(C)Oc1ccc(Oc2cnc3cc(Cl)ccc3n2)cc1` (configuration not stated): “inactive”; for `COC(=O)CC(=O)OC`: “inactive”.
Under `C=C[Si](OCCOC)(OCCOC)OCCOC` stands “inactive”.
Under `CN(C)/N=N/c1nc[nH]c1C(N)=O` stands “inactive”.
Consider `c1ccc2c(c1)[nH]c1ccccc12`, for which the Potency entry is “inactive”.
The same measure for `CCCCCCC(C)O` (configuration not stated): “inactive”.
As for `CCCCCCCCCCCCO`, the Potency result was “inactive”.
The same measure for `CC(C)[N+](C)(CCOC(=O)C1c2ccccc2Oc2ccccc21)C(C)C`: “inactive”; for `C/C=C/C(=O)N(CC)c1ccccc1C`: “inactive”.
The same measure for `CCc1cccc2c3c([nH]c12)C(CC)(CC(=O)O)OCC3` (configuration not stated): “inactive”; for `CCCCCCCCCCCCCO`: “inactive”.
Take `CC(C)=CCO`: the Potency entry was “inactive”.
The same measure for `CC(=O)Oc1c(C)c(C)c2c(c1C)CC[C@@](C)(CCC[C@H](C)CCC[C@H](C)CCCC(C)C)O2`: “inactive”.
The same measure for `Cc1ccc(C(C)(C)C)cc1`: “inactive”; for `CCO[Si](CCCNC(N)=O)(OCC)OCC`: “inactive”.
The same measure for `OC[C@H]1O[C@@H]2O[C@H]3[C@H](O)[C@@H](O)[C@@H](O[C@H]4[C@H](O)[C@@H](O)[C@@H](O[C@H]5[C@H](O)[C@@H](O)[C@@H](O[C@H]6[C@H](O)[C@@H](O)[C@@H](O[C@H]7[C@H](O)[C@@H](O)[C@@H](O[C@H]1[C@H](O)[C@H]2O)O[C@@H]7CO)O[C@@H]6CO)O[C@@H]5CO)O[C@@H]4CO)O[C@@H]3CO`: “inactive”; for `CC1(C)O[C@@H]2C[C@H]3[C@@H]4C[C@H](F)C5=CC(=O)C=C[C@]5(C)[C@@]4(F)[C@@H](O)C[C@]3(C)[C@]2(C(=O)CO)O1`: “inactive”.
Regarding `CN(C)C`, the Potency entry is “inactive”.
The same measure for `Cc1ccc([N+](=O)[O-])c(C)c1`: “inactive”; for `O=C1CCc2ccccc2O1`: “inactive”.
The same measure for `[Na+]`: “inactive”; for `Nc1cc(Cl)c(N)c(Cl)c1`: “inactive”; for `CC(C)(C)c1cccc(C(C)(C)C)c1O`: “inactive”.
The same measure for `C=CCNCC=C`: “inactive”; for `FC(F)(F)C(Cl)Br` (configuration not stated): “inactive”; for `CCCCCC1C(=O)CCC1CC(=O)OC` (configuration not stated): “inactive”.
Turning to `CNC[C@H](O)c1ccc(O)c(O)c1`, the Potency entry was “inactive”.
The same measure for `NCCS(=O)(=O)O`: “inactive”; for `Cc1ccc(S(=O)(=O)O)cc1C`: “inactive”.
The same measure for `Cc1ccc(N)c([N+](=O)[O-])c1`: “inactive”; for `O=C(O)c1cc(=O)[nH]c(=O)[nH]1`: “inactive”.
